The values below come from the supplement of paper PMC6853941.

Values without a mark were called inactive.

For one experiment, the system named is MCF10A. The experiment in a line: perturbation Mahalanobis distance of morphological profile vs DMSO controls (Mahalanobis distance (SD units)); higher = stronger morphological change, active = 7 or more. The settings on record: screen batch: Batch1_Mahalanobis_Distance; 72 h. As for the experimental part:
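MCF10A cells were seeded onto drugs dispensed acoustically into 384-well plates, using one dose per drug chosen from its human peak plasma concentration, and incubated for 72 h at 37 °C. Cells were stained for DNA, tubulin and mitochondria and imaged; 78 CellProfiler features were extracted, plate-normalised and compared with DMSO wells.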
With `O=C1CC[C@@]2(O)[C@H]3Cc4ccc(O)c5c4[C@@]2(CCN3CC2CC2)[C@H]1O5` [Naltrexone] (0.44 µM), the “perturbation Mahalanobis distance” value was 3.73.

For the compound `CCN(C(C)=O)c1cccc(-c2ccnc3c(C#N)cnn23)c1` [Zaleplon] (1.6 µM), the “perturbation Mahalanobis distance” value was 2.43.

As for `Cc1cccc([C@H](C)c2cnc[nH]2)c1C` [Dexmedetomidine] (42 µM), the “perturbation Mahalanobis distance” value was 2.48.

For the compound `CC[C@@H](CO)NC(=O)[C@@H]1C=C2c3cccc4[nH]cc(c34)C[C@H]2N(C)C1` [Methylergonovine] (44 µM), the “perturbation Mahalanobis distance” value was 2.29.

As for `CN1C[C@H](C(=O)N[C@]2(C)O[C@@]3(O)[C@@H]4CCCN4C(=O)[C@H](Cc4ccccc4)N3C2=O)C[C@@H]2c3cccc4[nH]cc(c34)C[C@H]21` [Dihydroergotamine] (74 µM), the “perturbation Mahalanobis distance” value was 2.63.

Regarding `CCC(C)C(C)(COC(N)=O)COC(N)=O` (stereo not drawn) [Mebutamate] (144.2 µM), the “perturbation Mahalanobis distance” value was 2.17.

In the case of `NC(=O)CS(=O)C(c1ccccc1)c1ccccc1` (stereo not drawn) [Armodafinil] (27.1 µM), the “perturbation Mahalanobis distance” value is 3.56.

As to `NCC(CC(=O)O)c1ccc(Cl)cc1` (stereo not drawn) [Baclofen] (4.7 µM), the “perturbation Mahalanobis distance” value is 1.93.

On to `NCC1(CC(=O)O)CCCCC1` [Gabapentin] (122.6 µM), for which the “perturbation Mahalanobis distance” value is 2.06.

For the compound `CN(C)C(=O)Oc1ccc[n+](C)c1` [Pyridostigmine  Bromide] (5.5 µM), the “perturbation Mahalanobis distance” value is 2.83.

Consider `COC[C@@H](NC(C)=O)C(=O)NCc1ccccc1` [Lacosamide] (49.9 µM), for which the “perturbation Mahalanobis distance” value was 3.59.

Consider `O=[N+]([O-])O[C@H]1CO[C@H]2[C@@H]1OC[C@H]2O[N+](=O)[O-]` [Isosorbide Dinitrate] (0.13 µM), for which the “perturbation Mahalanobis distance” value was 2.18.

Take `NC1CC1c1ccccc1` (stereo not drawn) [Tranylcypromine] (7.5 µM): the “perturbation Mahalanobis distance” value was 2.27.

Turning to `C[C@]12CC[C@H]3[C@@H](CCC4=CC(=O)CC[C@@]43C)[C@@H]1CC[C@@H]2O` [Testosterone] (0.17 µM), the “perturbation Mahalanobis distance” value was 3.32.

As to `C[C@]12Cc3cn[nH]c3C[C@@H]1CC[C@@H]1[C@@H]2CC[C@@]2(C)[C@H]1CC[C@]2(C)O` [Stanozolol] (62.7 µM), the “perturbation Mahalanobis distance” value is 2.14.

For `COc1cc2c(cc1OC)C1CC(=O)C(CC(C)C)CN1CC2` (stereo not drawn) [Tetrabenazine] (10 µM), the “perturbation Mahalanobis distance” value was 4.2.

Take `O=C(O)CCCc1ccc(N(CCCl)CCCl)cc1` [Chlorambucil] (8.1 µM): the “perturbation Mahalanobis distance” value is 2.75.

`CC(C)(O)C(=O)Nc1ccc([N+](=O)[O-])c(C(F)(F)F)c1` [Hydroxyflutamide] (27.1 µM): the “perturbation Mahalanobis distance” value is 5.03.

Consider `C[C@]12CC[C@H]3[C@@H](CC[C@@]45O[C@@H]4C(O)=C(C#N)C[C@]35C)[C@@H]1CC[C@@H]2O` [Trilostane] (308.7 µM), for which the “perturbation Mahalanobis distance” value was 3.36.

Still in this experiment, the particulars now being: screen batch: Batch2_Mahalanobis_Distance; 72 h.
`O=C1CC[C@@]2(O)[C@H]3Cc4ccc(O)c5c4[C@@]2(CCN3CC2CC2)[C@H]1O5` [Naltrexone] (0.44 µM): the “perturbation Mahalanobis distance” value is 3.37.

In the case of `CCN(C(C)=O)c1cccc(-c2ccnc3c(C#N)cnn23)c1` [Zaleplon] (1.6 µM), the “perturbation Mahalanobis distance” value was 3.38.

In the case of `Cc1cccc([C@H](C)c2cnc[nH]2)c1C` [Dexmedetomidine] (42 µM), the “perturbation Mahalanobis distance” value was 2.42.

In the case of `CC[C@@H](CO)NC(=O)[C@@H]1C=C2c3cccc4[nH]cc(c34)C[C@H]2N(C)C1` [Methylergonovine] (44 µM), the “perturbation Mahalanobis distance” value was 3.37.

Take `CN1C[C@H](C(=O)N[C@]2(C)O[C@@]3(O)[C@@H]4CCCN4C(=O)[C@H](Cc4ccccc4)N3C2=O)C[C@@H]2c3cccc4[nH]cc(c34)C[C@H]21` [Dihydroergotamine] (74 µM): the “perturbation Mahalanobis distance” value is 3.4.

For the compound `CCC(C)C(C)(COC(N)=O)COC(N)=O` (stereo not drawn) [Mebutamate] (144.2 µM), the “perturbation Mahalanobis distance” value is 3.78.

Consider `NC(=O)CS(=O)C(c1ccccc1)c1ccccc1` (stereo not drawn) [Armodafinil] (27.1 µM), for which the “perturbation Mahalanobis distance” value was 2.45.

Regarding `NCC(CC(=O)O)c1ccc(Cl)cc1` (stereo not drawn) [Baclofen] (4.7 µM), the “perturbation Mahalanobis distance” value was 1.48.

Regarding `NCC1(CC(=O)O)CCCCC1` [Gabapentin] (122.6 µM), the “perturbation Mahalanobis distance” value is 2.79.

`CN(C)C(=O)Oc1ccc[n+](C)c1` [Pyridostigmine  Bromide] (5.5 µM): the “perturbation Mahalanobis distance” value is 2.49.

On to `COC[C@@H](NC(C)=O)C(=O)NCc1ccccc1` [Lacosamide] (49.9 µM), for which the “perturbation Mahalanobis distance” value was 2.67.

For `O=[N+]([O-])O[C@H]1CO[C@H]2[C@@H]1OC[C@H]2O[N+](=O)[O-]` [Isosorbide Dinitrate] (0.13 µM), the “perturbation Mahalanobis distance” value is 2.62.

For `NC1CC1c1ccccc1` (stereo not drawn) [Tranylcypromine] (7.5 µM), the “perturbation Mahalanobis distance” value was 3.55.

In the case of `C[C@]12CC[C@H]3[C@@H](CCC4=CC(=O)CC[C@@]43C)[C@@H]1CC[C@@H]2O` [Testosterone] (0.17 µM), the “perturbation Mahalanobis distance” value was 3.14.

On to `C[C@]12Cc3cn[nH]c3C[C@@H]1CC[C@@H]1[C@@H]2CC[C@@]2(C)[C@H]1CC[C@]2(C)O` [Stanozolol] (62.7 µM), for which the “perturbation Mahalanobis distance” value was 3.12.

Consider `COc1cc2c(cc1OC)C1CC(=O)C(CC(C)C)CN1CC2` (stereo not drawn) [Tetrabenazine] (10 µM), for which the “perturbation Mahalanobis distance” value is 3.85.

As to `O=C(O)CCCc1ccc(N(CCCl)CCCl)cc1` [Chlorambucil] (8.1 µM), the “perturbation Mahalanobis distance” value was 8.46 (active).

On to `CC(C)(O)C(=O)Nc1ccc([N+](=O)[O-])c(C(F)(F)F)c1` [Hydroxyflutamide] (27.1 µM), for which the “perturbation Mahalanobis distance” value is 4.63.

For the compound `C[C@]12CC[C@H]3[C@@H](CC[C@@]45O[C@@H]4C(O)=C(C#N)C[C@]35C)[C@@H]1CC[C@@H]2O` [Trilostane] (308.7 µM), the “perturbation Mahalanobis distance” value was 2.45.
